Columns and labels:
Assay in all cases: log2 ratio of Biotin-Ahx-Ub-VS probe labelling (fragment/DMSO); higher = less target engagement (more negative = stronger competition), active = hit call of the paper (q ≤ 0.05, log2 ratio ≤ -1)
Details in all cases: compound concentration: 200 uM; treatment time: 3 h
[1] = biological target: T1, OTUD6B (UniProt Q8N6M0)
T1 sequence (whole entry): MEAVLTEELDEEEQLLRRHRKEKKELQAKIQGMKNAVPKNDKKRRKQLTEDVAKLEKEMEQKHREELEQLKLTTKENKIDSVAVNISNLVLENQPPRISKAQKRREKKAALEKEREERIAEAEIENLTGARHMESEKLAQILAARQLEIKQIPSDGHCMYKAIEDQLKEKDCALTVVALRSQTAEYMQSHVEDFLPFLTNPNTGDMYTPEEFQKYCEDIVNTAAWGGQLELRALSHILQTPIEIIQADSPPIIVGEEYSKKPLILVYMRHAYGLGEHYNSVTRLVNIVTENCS
In short: (§1)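 Labelling with Biotin-Ahx-Ub-VS (0.5 µM final, 1 h) followed a 3 h triplicate treatment of HEK293T lysate (495 µg per sample, Tris/CHAPS/IGEPAL buffer with protease inhibitors) with fragment at 200 µM or vehicle. Labelled DUBs were NeutrAvidin-enriched, digested with LysC and trypsin, and run by diaPASEF LC-MS/MS. The values, average log2 fragment/vehicle ratios by unpaired t-test, come from global-median-normalised Spectronaut label-free quantities. Proteins with ≥2 unique peptides were used.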

[2] = biological target: T2, OTUD7B (UniProt Q6GQQ9)
T2 sequence (whole entry): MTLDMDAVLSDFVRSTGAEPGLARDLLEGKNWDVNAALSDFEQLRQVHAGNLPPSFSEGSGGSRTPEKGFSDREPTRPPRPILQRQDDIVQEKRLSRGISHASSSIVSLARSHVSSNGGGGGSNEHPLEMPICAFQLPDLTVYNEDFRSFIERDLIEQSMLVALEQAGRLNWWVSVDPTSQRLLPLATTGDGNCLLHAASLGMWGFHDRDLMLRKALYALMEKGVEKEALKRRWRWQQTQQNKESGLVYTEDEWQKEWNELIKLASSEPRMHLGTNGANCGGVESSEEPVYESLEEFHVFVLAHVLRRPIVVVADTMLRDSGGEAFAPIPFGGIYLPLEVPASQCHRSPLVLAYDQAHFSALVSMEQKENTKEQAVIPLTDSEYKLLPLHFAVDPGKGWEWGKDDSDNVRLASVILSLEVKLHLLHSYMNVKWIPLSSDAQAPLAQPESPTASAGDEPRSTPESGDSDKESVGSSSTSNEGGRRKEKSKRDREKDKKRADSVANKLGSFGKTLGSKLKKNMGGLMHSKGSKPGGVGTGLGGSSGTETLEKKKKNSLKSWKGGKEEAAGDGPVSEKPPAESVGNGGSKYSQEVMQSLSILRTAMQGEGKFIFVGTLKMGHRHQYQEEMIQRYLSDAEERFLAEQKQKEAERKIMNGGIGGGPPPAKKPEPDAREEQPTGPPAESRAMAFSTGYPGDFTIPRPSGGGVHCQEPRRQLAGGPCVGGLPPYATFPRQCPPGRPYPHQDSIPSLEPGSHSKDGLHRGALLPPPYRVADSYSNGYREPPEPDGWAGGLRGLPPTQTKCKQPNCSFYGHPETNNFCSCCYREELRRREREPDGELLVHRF
In short: as §1

[3] = biological target: PRPF8 (UniProt Q6P2Q9)
In short: as §1

[4] = biological target: T3, PSMD7 (UniProt P51665)
T3 sequence (whole entry): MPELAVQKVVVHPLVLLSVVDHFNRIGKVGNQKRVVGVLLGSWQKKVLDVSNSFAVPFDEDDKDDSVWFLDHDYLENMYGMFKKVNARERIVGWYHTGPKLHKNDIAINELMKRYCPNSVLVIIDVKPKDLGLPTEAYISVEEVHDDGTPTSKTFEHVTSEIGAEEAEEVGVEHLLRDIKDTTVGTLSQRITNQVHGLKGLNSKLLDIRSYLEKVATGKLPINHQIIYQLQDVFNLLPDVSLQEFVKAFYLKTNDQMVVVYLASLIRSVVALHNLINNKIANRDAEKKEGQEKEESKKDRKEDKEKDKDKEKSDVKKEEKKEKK
In short: as §1

[5] = biological target: UCHL1 (UniProt P09936)
In short: as §1

[6] = biological target: T4, UCHL3 (UniProt P15374)
T4 sequence (whole entry): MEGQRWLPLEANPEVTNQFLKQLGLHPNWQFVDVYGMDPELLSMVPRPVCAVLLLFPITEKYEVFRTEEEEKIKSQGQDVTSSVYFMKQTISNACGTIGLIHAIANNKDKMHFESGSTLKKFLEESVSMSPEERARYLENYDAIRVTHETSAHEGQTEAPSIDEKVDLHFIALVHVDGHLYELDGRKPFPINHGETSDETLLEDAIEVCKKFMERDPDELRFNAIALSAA
In short: as §1

[7] = biological target: T5, UCHL5 (UniProt Q9Y5K5)
T5 sequence (whole entry): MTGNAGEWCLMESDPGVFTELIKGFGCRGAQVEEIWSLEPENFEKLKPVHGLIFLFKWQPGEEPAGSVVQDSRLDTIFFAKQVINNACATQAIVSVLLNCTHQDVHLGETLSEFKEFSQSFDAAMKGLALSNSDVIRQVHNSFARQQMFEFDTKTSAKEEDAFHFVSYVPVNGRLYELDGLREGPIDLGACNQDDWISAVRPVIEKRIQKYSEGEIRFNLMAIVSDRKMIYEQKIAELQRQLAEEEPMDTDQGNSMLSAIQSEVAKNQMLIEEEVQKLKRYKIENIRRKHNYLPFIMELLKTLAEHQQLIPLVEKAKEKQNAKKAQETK
In short: as §1

[8] = biological target: USP10 (UniProt Q14694)
In short: as §1

[9] = biological target: T6, USP15 (UniProt Q9Y4E8)
T6 sequence (whole entry): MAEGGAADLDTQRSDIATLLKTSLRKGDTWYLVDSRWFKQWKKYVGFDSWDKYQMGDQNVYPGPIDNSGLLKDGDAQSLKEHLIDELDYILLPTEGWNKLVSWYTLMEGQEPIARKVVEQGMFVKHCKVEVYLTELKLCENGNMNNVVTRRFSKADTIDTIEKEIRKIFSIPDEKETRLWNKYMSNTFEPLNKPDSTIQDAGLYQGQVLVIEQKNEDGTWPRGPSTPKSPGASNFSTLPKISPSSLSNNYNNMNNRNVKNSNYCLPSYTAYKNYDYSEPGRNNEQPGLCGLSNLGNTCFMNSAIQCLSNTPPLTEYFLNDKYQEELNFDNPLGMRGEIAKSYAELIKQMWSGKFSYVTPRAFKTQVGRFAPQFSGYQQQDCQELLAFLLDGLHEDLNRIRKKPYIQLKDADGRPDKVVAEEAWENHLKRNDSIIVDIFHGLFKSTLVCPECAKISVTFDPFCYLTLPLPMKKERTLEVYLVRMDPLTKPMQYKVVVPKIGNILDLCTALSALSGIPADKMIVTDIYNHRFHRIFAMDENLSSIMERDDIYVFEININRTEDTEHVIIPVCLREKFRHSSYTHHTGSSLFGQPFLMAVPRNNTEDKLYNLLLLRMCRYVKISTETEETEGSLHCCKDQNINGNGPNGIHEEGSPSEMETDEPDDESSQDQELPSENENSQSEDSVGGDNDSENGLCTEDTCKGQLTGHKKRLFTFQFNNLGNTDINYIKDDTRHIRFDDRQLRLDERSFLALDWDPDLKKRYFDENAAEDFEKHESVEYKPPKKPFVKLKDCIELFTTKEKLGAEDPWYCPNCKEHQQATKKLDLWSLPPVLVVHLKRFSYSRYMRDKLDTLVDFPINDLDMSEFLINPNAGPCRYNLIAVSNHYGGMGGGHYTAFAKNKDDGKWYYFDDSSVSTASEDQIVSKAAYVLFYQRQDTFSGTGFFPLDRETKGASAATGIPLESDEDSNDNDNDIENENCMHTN
In short: as §1

[10] = biological target: USP16 (UniProt Q9Y5T5)
In short: as §1

Measured: log2 ratio of Biotin-Ahx-Ub-VS probe labelling

Sequence of UCHL1 (P09936 whole entry, looked up): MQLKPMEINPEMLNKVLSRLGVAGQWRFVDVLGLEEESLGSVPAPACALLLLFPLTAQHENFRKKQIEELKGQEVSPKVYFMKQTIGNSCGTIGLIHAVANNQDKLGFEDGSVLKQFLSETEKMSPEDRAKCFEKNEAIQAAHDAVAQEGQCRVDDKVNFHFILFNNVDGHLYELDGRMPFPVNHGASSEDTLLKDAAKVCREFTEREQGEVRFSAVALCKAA
Sequence of USP10 (Q14694 whole entry): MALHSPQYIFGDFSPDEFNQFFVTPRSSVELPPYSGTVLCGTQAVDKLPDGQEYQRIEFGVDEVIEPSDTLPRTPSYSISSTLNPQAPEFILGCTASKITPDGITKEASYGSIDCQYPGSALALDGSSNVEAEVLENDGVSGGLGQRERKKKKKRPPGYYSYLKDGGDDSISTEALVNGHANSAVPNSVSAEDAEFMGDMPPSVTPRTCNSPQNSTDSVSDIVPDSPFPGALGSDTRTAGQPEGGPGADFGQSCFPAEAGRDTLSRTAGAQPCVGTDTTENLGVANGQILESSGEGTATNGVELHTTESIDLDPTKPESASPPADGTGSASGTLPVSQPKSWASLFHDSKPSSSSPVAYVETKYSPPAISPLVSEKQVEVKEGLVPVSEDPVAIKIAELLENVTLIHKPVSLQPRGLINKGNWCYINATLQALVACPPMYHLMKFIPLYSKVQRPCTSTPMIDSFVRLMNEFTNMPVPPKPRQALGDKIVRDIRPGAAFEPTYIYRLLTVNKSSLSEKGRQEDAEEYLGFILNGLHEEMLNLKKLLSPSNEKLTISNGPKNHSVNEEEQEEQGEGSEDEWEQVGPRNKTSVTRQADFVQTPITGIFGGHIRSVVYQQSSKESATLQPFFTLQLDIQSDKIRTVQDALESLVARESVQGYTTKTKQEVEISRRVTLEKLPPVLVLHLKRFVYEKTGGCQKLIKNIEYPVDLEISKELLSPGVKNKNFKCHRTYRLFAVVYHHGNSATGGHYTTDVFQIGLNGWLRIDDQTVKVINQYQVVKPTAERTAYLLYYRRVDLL
Sequence of USP16 (Q9Y5T5 whole entry, looked up): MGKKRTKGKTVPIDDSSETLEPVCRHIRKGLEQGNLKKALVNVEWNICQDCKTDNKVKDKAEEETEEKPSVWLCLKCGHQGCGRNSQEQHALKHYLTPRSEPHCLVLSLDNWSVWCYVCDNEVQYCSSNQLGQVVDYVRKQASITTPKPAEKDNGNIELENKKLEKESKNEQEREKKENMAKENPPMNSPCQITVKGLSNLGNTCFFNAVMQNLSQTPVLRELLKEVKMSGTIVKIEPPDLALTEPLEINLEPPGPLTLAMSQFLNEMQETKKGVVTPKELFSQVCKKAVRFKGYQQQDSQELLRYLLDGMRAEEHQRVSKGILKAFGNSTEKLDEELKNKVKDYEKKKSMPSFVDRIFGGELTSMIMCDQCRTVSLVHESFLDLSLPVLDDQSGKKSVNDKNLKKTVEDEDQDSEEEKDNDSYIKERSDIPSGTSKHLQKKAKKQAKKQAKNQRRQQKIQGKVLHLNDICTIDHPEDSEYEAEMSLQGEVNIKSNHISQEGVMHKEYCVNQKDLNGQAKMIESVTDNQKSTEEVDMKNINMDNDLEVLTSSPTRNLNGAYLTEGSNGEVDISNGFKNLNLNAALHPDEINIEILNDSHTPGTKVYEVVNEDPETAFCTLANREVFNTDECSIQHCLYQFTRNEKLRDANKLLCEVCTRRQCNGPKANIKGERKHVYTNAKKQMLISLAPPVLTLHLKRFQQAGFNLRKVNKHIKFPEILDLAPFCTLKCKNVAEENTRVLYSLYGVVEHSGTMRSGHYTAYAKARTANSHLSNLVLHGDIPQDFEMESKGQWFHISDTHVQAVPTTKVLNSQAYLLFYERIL

O=C(CCl)N1CCc2ccccc2C(O)C1 (stereo not given)
inactive: [1] -0.357 | [3] 0.137 | [4] -0.212 | [6] -0.197 | [7] -0.317 | [8] -0.14 | [9] -0.392 | [10] 0.132
active: [2] -1.21 | [5] -1.58

Reference: the supplement of paper PMC11732987, “Enantioselective OTUD7B fragment discovery through chemoproteomics screening and high-throughput optimisation” (Communications Chemistry, 2025)
